# Laboratory results published in the supplement of paper PMC10646978.
# ± gives the standard deviation.
# Tests used:
# Settings in all cases: modulator concentration 10 µM
# [1] = tested on: RAW-Dual (murine macrophage reporter line); experiment: NF-kB reporter (SEAP) activity fold change vs agonist alone; higher = enhanced NF-kB activity
# In short: (§1)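 Overnight stimulation with a PRR agonist followed pre-incubation for 1 hour at 37 °C with compound at 10 μM final. This was done in RAW-Dual murine macrophage reporter cells seeded at 50 000 per well in 384-well plates. NF-κB (SEAP, QUANTI-Blue absorbance at 620 nm) and IRF (Lucia luciferase, QUANTI-Luc luminescence) were read from the supernatant. Each reporter's fold change relative to the mean agonist-only control on the same plate was averaged over replicate plates.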
# [2] = tested on: RAW-Dual (murine macrophage reporter line); experiment: IRF reporter (Lucia luciferase) activity fold change vs agonist alone; higher = enhanced IRF activity
# In short: as §1
# [3] = tested on: RAW-Dual (murine macrophage reporter line); experiment: viability score (confluency relative to resting cells, overnight) (fraction); higher = more viable, active = viable (0.7 or more)
# In short: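 Confluency was the readout: RAW-Dual macrophages were imaged with IncuCyte after an overnight exposure to compound at 10 μM final. IncuCyte software produced two masks over all imaged wells. The viability score expresses confluency against resting cells, and both masks had to exceed 70% of resting cells for a compound to meet the cutoff.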
# [4] = agonist: CpG ODN 1826 0.5 ug/mL
SMILES,"NF-kB reporter [1, 4]",NF-kB reporter ([1]; agonist: LPS 0.1 ug/mL),NF-kB reporter ([1]; agonist: MPLA […]),IRF reporter ([2]; agonist: 3'3'-cGAMP 10 ug/mL),IRF reporter ([2]; agonist: LPS 0.1 ug/mL),IRF reporter ([2]; agonist: MPLA […]),viability score [3]
COCCN1CCC(NC(=O)c2cccc3ccccc23)CC1,1.16 ± 0.099,1.06 ± 0.096,0.958 ± 0.039,0.992 ± 0.083,1.02 ± 0.072,1.04 ± 0.12,0.998 (active)
Ic1ccc2c3ccc(I)cc3c3[nH]c(-c4ccccc4)nc3c2c1,1.03 ± 0.094,1.07 ± 0.14,1.11 ± 0.042,0.814 ± 0.054,1.05 ± 0.1,1.31 ± 0.19,0.995 (active)
Cc1cc(C(=O)N2CCC(Oc3cccc4cccnc34)CC2)c(C)o1,1.1 ± 0.073,1.1 ± 0.12,0.81 ± 0.066,1.02 ± 0.092,1.07 ± 0.15,1.07 ± 0.23,1.01 (active)
c1ccc(CN2CCN(c3cc(-c4cccnc4)n[nH]3)CC2)cc1,0.805 ± 0.043,1.06 ± 0.096,1.21 ± 0.092,1.09 ± 0.051,1.37 ± 0.31,1.56 ± 0.59,0.98 (active)
Nc1ccn(C[C@@H](CO)OCP(=O)(O)O)c(=O)n1,1 ± 0.25,0.97 ± 0.057,0.961 ± 0.064,0.906 ± 0.03,1.3 ± 0.14,1.14 ± 0.16,1.01 (active)
Cc1ccc(-c2cc(-c3ccccc3)nc(N3CCOCC3)n2)cc1,0.811 ± 0.077,1.01 ± 0.075,1.1 ± 0.076,0.71 ± 0.065,1.05 ± 0.047,1.17 ± 0.082,0.998 (active)
CSCCC(NC(C)=O)C(=O)N1CCC(n2c(C)nc3ccccc32)C1 (configuration not stated),1.07 ± 0.063,0.96 ± 0.074,0.952 ± 0.025,0.98 ± 0.04,0.968 ± 0.086,0.957 ± 0.25,1 (active)
CNC(=O)[C@@H](NC(=O)[C@H](CC(C)C)[C@H](O)C(=O)NO)C(C)(C)C,1.29 ± 0.097,1.15 ± 0.13,0.996 ± 0.021,0.868 ± 0.048,0.983 ± 0.11,1 ± 0.13,1.01 (active)
CC(C)COc1ccc(CNC(=O)N(Cc2ccc(F)cc2)C2CCN(C)CC2)cc1.CC(C)COc1ccc(CNC(=O)N(Cc2ccc(F)cc2)C2CCN(C)CC2)cc1.O=C(O)[C@H](O)[C@@H](O)C(=O)O,0.136 ± 0.016,0.384 ± 0.16,0.129 ± 0.012,0.0542 ± 0.025,0.528 ± 0.31,0.03 ± 0.0028,0.0597 (inactive)
Cc1c(C(=O)NN2CCCCC2)nn(-c2ccc(Cl)cc2Cl)c1-c1ccc(Cl)cc1,0.799 ± 0.037,1.25 ± 0.11,0.981 ± 0.075,0.282 ± 0.015,0.618 ± 0.13,0.752 ± 0.17,1 (active)
O=C(Cn1ncccc1=O)N1Cc2cnc(N3CCOCC3)nc2C1,0.942 ± 0.082,1.1 ± 0.1,0.938 ± 0.042,0.956 ± 0.058,1.16 ± 0.21,1.09 ± 0.31,0.998 (active)
O=C(Nc1nc2cccc(-c3ccc(CN4CCS(=O)(=O)CC4)cc3)n2n1)C1CC1,0.0988 ± 0.0077,0.639 ± 0.07,0.873 ± 0.05,0.79 ± 0.047,0.851 ± 0.2,0.845 ± 0.25,0.834 (active)
Fc1ccc(Nc2nc(NN=Cc3ccccc3F)nc(N3CCCCC3)n2)cc1,1.41 ± 0.13,0.987 ± 0.12,1.02 ± 0.096,1.16 ± 0.081,1.26 ± 0.18,1.74 ± 0.28,1.01 (active)
Cc1cc(OC2CN(C(=O)CSCc3ccccc3)C2)cc(=O)n1C1CC1,1.12 ± 0.056,1.07 ± 0.085,0.994 ± 0.05,0.658 ± 0.034,0.986 ± 0.086,1.11 ± 0.31,1 (active)
Nc1ccn(C2OC(CO)C(O)C2O)c(=O)n1 (configuration not stated),1 ± 0.082,0.875 ± 0.092,1.49 ± 0.44,0.96 ± 0.052,1.25 ± 0.2,1.26 ± 0.27,1.03 (active)
O=C(NCC1CCCN1c1nccs1)C1CC1 (configuration not stated),0.946 ± 0.045,1.02 ± 0.12,1.13 ± 0.084,0.973 ± 0.07,1.03 ± 0.23,1.18 ± 0.54,0.99 (active)
O=S(=O)(c1ccccc1)N1CCOCC1,0.956 ± 0.057,0.992 ± 0.061,0.935 ± 0.071,0.981 ± 0.033,1.33 ± 0.21,1.15 ± 0.15,1 (active)
O=C(CSc1nnnn1-c1ccccc1)NC12CC3CC(CC(C3)C1)C2,1.01 ± 0.09,0.967 ± 0.053,0.943 ± 0.059,0.96 ± 0.054,1.12 ± 0.24,0.933 ± 0.058,1.02 (active)
O=C(Nc1ccc([N+](=O)[O-])cc1Cl)c1cccnc1,0.871 ± 0.26,0.96 ± 0.11,0.982 ± 0.16,0.958 ± 0.061,1.06 ± 0.23,1.33 ± 0.37,0.996 (active)
Oc1ccc(O)cc1,1.33 ± 0.2,0.586 ± 0.41,0.377 ± 0.093,0.459 ± 0.018,0.58 ± 0.41,0.211 ± 0.13,0.909 (active)
O=C(O)c1cc(NC(=O)c2ccc(Cl)c([N+](=O)[O-])c2)cc(C(=O)O)c1,1.08 ± 0.11,0.973 ± 0.064,1.02 ± 0.045,1.03 ± 0.19,1.04 ± 0.088,1.08 ± 0.17,1 (active)
CN(C)CCN(Cc1ccccc1)Cc1cc(Cl)cc(Cl)c1O,0.799 ± 0.063,0.918 ± 0.081,0.996 ± 0.086,0.947 ± 0.058,1.29 ± 0.074,1.32 ± 0.12,1.01 (active)
COc1ccc(N(CC(=O)N(C)Cc2ccccc2)S(C)(=O)=O)cc1OC,1.08 ± 0.086,1.02 ± 0.083,1.05 ± 0.08,1.03 ± 0.026,1.45 ± 0.21,1.1 ± 0.18,1.01 (active)
COC(=O)C1=C(C)NC(C)=C(C(=O)OCCN(C)Cc2ccccc2)C1c1cccc([N+](=O)[O-])c1.Cl (configuration not stated),0.996 ± 0.055,0.91 ± 0.074,0.887 ± 0.047,1.1 ± 0.052,1.01 ± 0.16,0.988 ± 0.29,0.397 (inactive)
CN(C)CC(c1ccc(O)cc1)C1(O)CCCCC1 (configuration not stated),0.971 ± 0.16,1.07 ± 0.26,0.893 ± 0.054,0.897 ± 0.045,1.44 ± 0.32,1.17 ± 0.092,0.992 (active)
Cn1cc(-c2cc(CNC(=O)c3cncc(F)c3)ccn2)cn1,1.12 ± 0.074,1.09 ± 0.1,0.964 ± 0.033,0.966 ± 0.039,0.973 ± 0.046,1.04 ± 0.2,0.995 (active)
